Bioassay records from PubChem.
Shown is part of a subset that was picked to be rich in hits.
p53null 39C tox: qHTS Screen for Compounds that Selectively Target Cancer Cells with p53 Mutations: Cytotoxicity of p53 Null Cells at the Nonpermissive Temperature. Potency, µM (top dose mostly 46.1 µM), most hits filed as cytotoxic. H1299 p53-null (neo) cells, 39C, ATPlite viability, 24 h. 55,000 compounds, 0.97% hits; note: nearly all actives have a fitted effect of over 50% in size
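Temperature-shift cytotoxicity format: compound titrations on p53-null or A138V-expressing H1299 cells held 24 hr at 39C, cell ATP then measured, AC50 from Hill model.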
SKOV3 invasion: Primary qHTS assay for Inhibitors of ovarian cancer metastasis using an organotypic tumor microenvironment (TME) model; 46,000 compounds, 0.1% hits; SKOV3ip1-GFP adhesion/invasion on 3D omental model, fluorescence; Potency, µM (highest dose often 45.8 µM), usual class: inhibitors; note: nearly all actives have a fitted effect of over 65% in size
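Primary human omental fibroblast/mesothelial 3D culture pre-formed 48 h. SKOV3ip1-GFP cells added with compounds (0.36-46 umol/L), incubated 2 h RT/16 h 37 C, fixed; GFP cells quantified at 488/509 nm.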
p53null 32C kill: qHTS Screen for Compounds that Selectively Target Cancer Cells with p53 Mutations: Cytotoxicity of p53 Null Cells at the Permissive Temperature; H1299-neo p53 null cells, ATP luminescence, 24 h, 32C; Potency, µM (series often up to 46.1 µM), actives largely listed as cytotoxic; 55,000 compounds, 0.62% hits; AID 903, 2007; note: nearly all actives have a fitted effect of over 55% in size
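H1299-neo (p53-null) cells, 600/well, were pre-incubated overnight at 37C, then exposed to compounds at up to 46 uM for 24 hr at 32C. Viability was measured as ATP content by luminescence, and AC50 values came from Hill fits.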
NTMT1 inhibitor: Primary qHTS for Inhibitors of N-terminal methyltransferase 1 (NTMT1): MTaseGlo Assay | N-terminal Xaa-Pro-Lys N-methyltransferase 1 (Homo sapiens), Q9BV86 | NTMT1 MTase-Glo SAH luminescence, purified enzyme | Potency, µM (series often up to 114 µM), actives largely listed as inhibitors | 59,000 compounds, 2.5% hits; note: nearly all actives have a fitted effect of over 65% in size
Target sequence (Q9BV86 whole entry, looked up): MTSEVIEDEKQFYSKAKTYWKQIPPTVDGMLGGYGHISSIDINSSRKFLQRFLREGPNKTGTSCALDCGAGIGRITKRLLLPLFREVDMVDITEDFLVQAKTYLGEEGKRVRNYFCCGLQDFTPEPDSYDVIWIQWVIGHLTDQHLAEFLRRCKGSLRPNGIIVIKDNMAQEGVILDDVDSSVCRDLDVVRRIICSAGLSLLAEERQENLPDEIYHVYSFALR
Hits are given with their value; i = inactive; ? = inconclusive; nt = no result shown; ! = not active in a repeat. Calls come from the whole dose curve; as a rule, active = well fitted curve in the direction sought with a large enough effect; inconclusive = small, poorly fitted or top-dose-only effect, or another doubt; inactive = no such curve, though single readings can be large; an effect the other way counts as inactive or inconclusive.

SMILES | p53null 39C tox | SKOV3 invasion | p53null 32C kill | NTMT1 inhibitor
CCOc1ccc(CCNC(=O)c2cc3ccccc3n2Cc2cccc(C)n2)cc1OCC | nt | nt | nt | i
Cc1cc(SCc2sc(-c3ccc(C(F)(F)F)c(F)c3)nc2C)ccc1OCC(=O)O | nt | i | nt | 71µM!
CCCCCCCCCC(CC)c1ccc(S(=O)(=O)O)cc1 (configuration not stated) | nt | nt | nt | 10µM
CCCOc1ccc(C2SCC(=O)Nc3c2c(C)nn3-c2cccc(C)c2)cc1OC (configuration not stated) | 25µM | i | i | ?
Cc1ccc(C(=O)Nc2ccccc2)cc1S(=O)(=O)N1CCCC1 | i | i | ? | i
O=C(CBr)Nc1ccc(Cl)cc1C(=O)c1ccccc1F | nt | nt | nt | 14µM
CC(C)(NC(=O)O[C@@H]1CN2CCC1CC2)c1csc(-c2ccc(F)cc2)n1 | nt | nt | nt | i
CN(Cc1cccc(-c2ccncc2)c1)C(=O)Oc1ccc(-c2ccc(C(N)=O)cc2)cc1 | nt | nt | nt | i
COc1cccc(C2SCC(=O)Nc3c2c(C)nn3-c2ccc(C)c(Cl)c2)c1OC (configuration not stated) | i | i | i | i
CN1[C@H]2CC(O)C[C@H]1[C@H]1O[C@H]12 (some centres not stated) | nt | i | nt | i
COP(=S)(OC)SCN1C(=O)c2ccccc2C1=O | nt | nt | nt | 28µM
CN1CCN(c2cnc3c(O)ccc(C(=O)O)c3c2)CC1 | nt | nt | nt | i
CCCCOc1ccc(CN2C(=O)C(=O)c3cc(C)ccc32)cc1OC | 20µM | i | i | i
CCOc1ccc(NC(=O)CSc2oc(-c3ccccc3)nc2S(=O)(=O)c2ccc(Cl)cc2)cc1 | 10µM | i | ? | i
C=C[C@H]1CN2CCC1C[C@@H]2[C@@H](O)c1ccnc2ccccc12 (some centres not stated) | nt | nt | nt | i
CN(C)C(=S)SSC(=S)N(C)C | nt | nt | nt | 7.9µM
CCOc1ccc(CN(CCc2ccc3c(c2)OCO3)Cc2cccc(Br)c2)cc1 | i | i | i | 8.9µM
CC1(C)C(=O)N(c2ccc(C#N)c(C(F)(F)F)c2)C(=S)N1Cc1ccc(-c2cn[nH]n2)cc1 | nt | nt | nt | i
C[C@H](N)[C@H](O)c1ccc(O)c(O)c1 | nt | nt | nt | 20µM
Cc1ccc(Cl)cc1Nc1nn2c(=O)c3ccc(C(=O)NCc4cccs4)cc3nc2s1 | i | i | ? | 79µM
O=C1C(I)=CC(=C(c2cc(I)c(O)c(I)c2)c2ccccc2C(=O)O)C=C1I | nt | nt | nt | 14µM
COc1ccc(-c2cc(=O)c3cc(OCC(=O)OC(C)C)ccc3o2)cc1 | 5µM | i | 3.2µM | i
CC(=O)c1cccc(NC(=O)c2cc3c(s2)-c2c(C)cccc2OC3)c1 | ? | i | 10µM | i
COC[C@H]1OC(=O)c2coc3c2[C@@]1(C)C1=C(C3=O)[C@@H]2CC[C@H](O)[C@@]2(C)C[C@H]1OC(C)=O | nt | nt | nt | i
COc1cc(C)[nH]c(=O)c1CNC(=O)c1c(C)n([C@H](C)C2CCN(CC(F)(F)F)CC2)c2ccccc12 | nt | nt | nt | i
SMILES | p53null 39C tox | SKOV3 invasion | p53null 32C kill | NTMT1 inhibitor
CCCCCCCCCCCCCCCC[N+](C)(C)C | nt | nt | nt | 25µM
CCOc1ccc(CCNC(=O)c2cc3cnccc3n2Cc2cccc(C)c2)cc1OCC | nt | nt | nt | i
CC(C)(C)c1ccc(C(=O)Nc2ccc3nc(SCC(=O)N4CCCC4)sc3c2)cc1 | ? | i | 20µM | i
Oc1ccc([C@H]2CNCc3c2ccc(O)c3O)cc1O | nt | nt | nt | 2.8µM
O=C(NCCCNc1nc(Nc2ccc(N3CCOCC3)cc2)ncc1C1CC1)C1CCC1 | nt | nt | nt | i
CN1C(=O)[C@@H](NC(=O)[C@H](CCC(F)(F)F)[C@H](CCC(F)(F)F)C(N)=O)N=C(c2ccccc2)c2ccccc21 | nt | nt | nt | i
COC(=O)[C@@H]1[C@@H](C(=O)OC)C2(c3ccccc3-c3ccccc32)N(c2ccc(Cl)cc2)N1C#N | ? | nt | 22µM | nt
Cc1[nH]ncc1-c1cc2nc([C@@H]3CC4CCN3CC4)[nH]c(=O)c2s1 | nt | nt | nt | i
C/C=C(\C)C(=O)N[C@@H](c1ccccc1)[C@@H](O)C(=O)O[C@H]1C[C@@]2(O)[C@@H](OC(=O)c3ccccc3)[C@@H]3[C@]4(OC(C)=O)CO[C@@H]4C[C@H](O)[C@@]3(C)C(=O)[C@H](OC(C)=O)C(=C1C)C2(C)C | nt | nt | nt | i
COC(=O)[C@@]12OC[C@]34[C@H]([C@@H](O)[C@@H]1O)[C@@]1(C)CC(=O)C(O)=C(C)[C@@H]1C[C@H]3OC(=O)[C@H](OC(=O)/C=C(\C)C(C)C)[C@@H]24 | nt | nt | nt | i
CC(=O)c1cccc(NC(=O)c2cccn(Cc3cccc(C)c3)c2=O)c1 | i | i | i | i
